Experimental findings from PubChem BioAssay AID504332 (National Center for Advancing Translational Sciences (NCATS), 2011) are described below.

Molecules are shown by their SMILES. In all, about 350,000 compounds went through this assay and about 31,000 (8.9%) were called active. About 15% were inconclusive and are not listed. This is one part of a sample in which actives are shown more often than they occur. Values without a mark were called inactive. Calls follow the shape of the dose curve; as a rule, active = well fitted inhibition curve with a large enough effect; inconclusive = small, poorly fitted or top-dose-only effect; inactive = no such curve, though single readings can be large or run the other way.
% is scaled to controls: 0 for no effect and ±100 for the full control effect; potency is read from the fitted curve at half-maximal effect.

The target in this test is Histone-lysine N-methyltransferase EHMT2 (Homo sapiens) (UniProt Q96KQ7). The test can be described thus: qHTS Assay for Inhibitors of Histone Lysine Methyltransferase G9a. Also: nearly all actives have a fitted effect of over 75% in size. The following applies: G9a H3K9 monomethylation, AlphaScreen, 2 h; series mostly up to 59 µM; activity, negative = inhibition: at the top concentration. From the text: Methylated lysines, on the N-terminal tails of histone proteins serve as epigenetic markers to recruit factors that can then modify local chromatin structure to lead to functional consequences. G9a and other members of the SUV39 family of the SET domain-containing superfamily of histone lysine methyltransferases (HMT) have been identified to specifically methylate Lys9 of histone H3 (H3K9). G9a catalyzes the mono- and di-methylation of H3K9 in mammalian euchromatic regions, where the resulting H3K9me2 is indicative of transcriptional repression. […] The inhibition of G9a will result in transcriptional activation and work synergistically with DNA methyltransferase and histone deacetylase inhibitors, to kill cancer cells. This qHTS assay for identification of G9a inhibitors is a chemiluminescence based AlphaScreen (PerkinElmer). Methylation of biotinylated-histone peptide is measured through specific antibody-based detection, in conjunction with streptavidin-coated donor and anti-IgG antibody-coated acceptor beads. The method is particularly well suited for detection of inhibitors acting by the desired histone peptide competitive mechanism and is applicable to testing other HMTs. Although AlphaScreen has significant advantages with its utility in a variety of epigenetic target assays, the primary screening data provided in this deposition should be used with caution due to the prevalence of screening artifacts. An AlphaScreen counterscreen is highly recommended to be run against any putative actives to eliminate non specific artifacts. Alternatively, one can use other AlphaScreen assays in PubChem to filter out promiscuous hits. Quinn et al. A chemiluminescence-based method for identification of histone lysine methyltransferase inhibitors. Mol Biosyst 6(5): 782-8. 2010. PMID: 20567762 [2] Baell,Holloway. New substructure filters for removal of pan assay interference compounds (PAINS) from screening libraries and for their exclusion in bioassays. J Med Chem. 53(7):2719-40. 2010. PMID: 20131845 NIH Molecular Libraries Probe Production Network [MLPCN] NIH Chemical Genomics Center [NCGC] Structural Genomics Consortium (SGC) NIH Grant: 5U54 MH084681-02
Histone-lysine N-methyltransferase EHMT2 (Homo sapiens), sequence (Q96KQ7 913-1193 limits assumed): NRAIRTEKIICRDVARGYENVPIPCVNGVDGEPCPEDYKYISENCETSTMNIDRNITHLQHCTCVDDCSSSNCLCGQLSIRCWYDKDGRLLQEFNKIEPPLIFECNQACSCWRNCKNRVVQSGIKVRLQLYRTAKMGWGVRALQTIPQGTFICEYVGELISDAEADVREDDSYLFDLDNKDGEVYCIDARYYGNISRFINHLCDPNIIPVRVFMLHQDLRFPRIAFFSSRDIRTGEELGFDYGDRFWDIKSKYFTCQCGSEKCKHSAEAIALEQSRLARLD
To each well of a 1,536w plate, 2ul of HMT enzyme (final 20nM) were added, using a nanoliter dispenser. The G9a- and GLP-inhibitor BIX-01294 (CID: 25150857) are used as an intraplate control, with a 16-point titration in duplicate. A Kalypsys pin-tool transferred 23nl of library compound solution in DMSO to each well. Following a 15 min incubation of enzyme with compounds at room temperature, 1ul mixture of b-H3K9 peptide substrate (final 500nM) and SAM cofactor (final 20uM) were added. Reactions were allowed to proceed at room temperature for 2 hours. Methylated b-H3K9 peptide product was detected with 0.5 ug/mL rabbit polyclonal anti-monomethyl histone H3K9 antibody (Abcam Inc., Cambridge, MA) and 20 ug/mL each streptavidin-coated donor and anti-rabbit IgG acceptor AlphaScreen beads. Antibody and beads were added in a 1ul dispense, for a final volume of 4ul, and plates were incubated, protected from the light, for 10 min at room temperature. Microplates were then read on an EnVision multilabel plate reader using the 1,536 plate HTS AlphaScreen aperture (excitation time 80 ms, measurement time 240 ms).
On the technique in general: Quantitative high-throughput screening tests each substance at several concentrations.
As to `COC(=O)c1cc(NC(=O)CCc2c(C)nc3c4c(C)cc(C)nc4nn3c2C)cc(C(=O)OC)c1`, the “activity, negative = inhibition” value is 5.96%.
As for `CN1CCN(CCCCOc2cccc3ccccc23)CC1`, the activity, negative = inhibition is 26.3% [at 2.33 µM].
Turning to `CC(=O)c1cccc(NC(=S)N2CCCC2)c1`, the “activity, negative = inhibition” value is 9.21% [at 102 µM].
As for `Nc1nnnn1/N=C/c1cccs1`, the “activity, negative = inhibition” value is -13.1%.
Turning to `CC1CCCCC1NC(=O)CSc1nnc(N)s1` (configuration not stated), the “activity, negative = inhibition” value was 9.08%.
Regarding `CC(C)n1ncc2c(C(=O)Nc3ccc(CC#N)cc3)cc(C3CC3)nc21`, the “activity, negative = inhibition” value was 10% [at 2.33 µM].
On to `O=C(Nc1ccc(F)cc1)c1ccc(S(=O)(=O)NCc2cccnc2)cc1`, for which the “activity, negative = inhibition” value was 31.2% [at 102 µM].
On to `CN(CC(=O)NNC(=O)CNC(=O)c1ccccc1Cl)S(=O)(=O)c1ccc(Cl)cc1`, for which the “activity, negative = inhibition” value is 4.73% [at 0.501 µM].
Regarding `COc1ccc(C2C(=O)N(C3CCCCC3)CC(=O)N2Cc2ccccc2Cl)cc1OC` (configuration not stated), the “activity, negative = inhibition” value is -2.55%.
Take `CCOc1ccc(S(=O)(=O)c2cn(Cc3ccc(OC)cc3)c3ccc(F)cc3c2=O)cc1`: the “activity, negative = inhibition” value was -8%.
The same measure, in the same setting: the figure for `CCC(C)N(C(=O)CSc1nnnn1-c1ccccc1OC)C1CCS(=O)(=O)C1` (configuration not stated) is -13%.
Regarding `CCOC(=O)C1CCCN(C(=O)Cn2ncc3c(C)n(Cc4ccc(F)cc4)c(C)c3c2=O)C1` (configuration not stated), the “activity, negative = inhibition” value is 13%.
As to `CCCC(=O)Nc1ccc(NC(=O)c2sc3ccccc3c2Cl)cc1`, the “activity, negative = inhibition” value is 0.593%.
Still for that read-out and setting: for `CCOc1ccc2nc(N3CCC(C(=O)Nc4cc(C)ccc4C)CC3)sc2c1` the value was -3.63%; for `Cc1ccc(Nc2nc(N3CCOCC3)nc(N3CCOCC3)n2)cc1Cl`, 32.7%.
On to `CCOC(=O)c1ccc(NC(=O)C2CC(=O)N(c3ccc(C(C)C)cc3)C2)cc1` (configuration not stated), for which the “activity, negative = inhibition” value was -25.6%.
`CCOC(=O)c1cc2c(=O)n3ccccc3nc2n(CCCOC)c1=NC(=O)C(C)Oc1ccccc1` (configuration not stated): the “activity, negative = inhibition” value was 6.36%.
As for `COc1ccc(NC(=O)CSc2nc3ccccc3c(=O)n2C)cc1`, the activity, negative = inhibition was 7.85% [at 0.501 µM].
On the same count and under the same terms, for `Cc1ccc(-c2nnc(CN3CCN(C)CC3)o2)cc1` the value was -1.5% [at 102 µM]; for `O=C(Nc1ccc2nc(SCCOc3ccccc3)sc2c1)c1ccco1`, 32.6%; for `Cc1ccc(S(=O)(=O)N2CCC(C(=O)Nc3cc(C)ccc3C)CC2)cc1`, 8.46%.
As to `NS(=O)(=O)c1ccc2nc(NC(=O)C3=COCCO3)sc2c1`, the “activity, negative = inhibition” value is 36.2%.
For `Cc1cc(C)c(CN2CCN(C(=O)Cn3ccc(NC(=O)OCc4ccccc4)nc3=O)CC2)c(C)c1`, the activity, negative = inhibition was -47.4% [at 0.501 µM].
For the molecule `O=C(CCC1N=C2c3ccccc3N=C(SCc3ccccc3F)N2C1=O)NCCc1ccccc1` (configuration not stated), the “activity, negative = inhibition” value was -4.93%.
In the case of `COc1ccc(CC(=O)NCC(=O)N/N=C/c2cc(Br)ccc2OC)cc1`, the “activity, negative = inhibition” value is 15.3% [at 102 µM].
As for `CCCn1nnc2sc3c(c2c1=O)CCC(C)C3` (configuration not stated), the activity, negative = inhibition was 109% [at 102 µM].
On the same count and under the same terms, for `O=C(NCc1ccccc1)C(=O)NCC(c1ccco1)S(=O)(=O)c1ccc(Cl)cc1` (configuration not stated) the value was -6.14%; for `COc1ccc(C)cc1NC(=O)CCc1c(C)nn(-c2ccc(N3CCOCC3)nn2)c1C`, -3.72%.
As to `Cc1ccc(-n2c(N)c(C(=O)N3CCOCC3)sc2=S)c(C)c1`, the Potency was 7.94 µM (active).
`COc1ccccc1CCNC(=O)C(=O)NCCC1CCCCN1S(=O)(=O)c1cccs1` (configuration not stated): the “activity, negative = inhibition” value was -9.04% [at 102 µM].
For `O=[N+]([O-])c1ccc(N2CCN(S(=O)(=O)c3ccc4ccccc4c3)CC2)cc1NCc1ccco1`, the “activity, negative = inhibition” value is -41.4%.
Take `CC(CNC(=O)c1ccc(N)cc1)NC(=O)c1ccc(N)cc1` (configuration not stated): the “activity, negative = inhibition” value is -4.15% [at 102 µM].
Turning to `S=c1[nH]nc2c3c4c(sc3ncn12)CCCC4`, the Potency is 1.12 µM (active).
`O=C(N/N=C/c1cccc(Br)c1)c1ccc(N2CCCC2=O)cc1`: the Potency was 79.4 µM (active).
`O=C(O)C(c1ccccc1)N1C(=O)/C(=C\c2ccc(-c3cccc(Cl)c3)o2)SC1=S` (configuration not stated): the Potency is 39.8 µM (active).
On to `COc1ccc(CNC(=O)/C(C#N)=C/c2cccc(OC)c2OC)cc1`, for which the activity, negative = inhibition is 44% [at 0.501 µM].
Regarding `Cc1ccc(Nc2nc(-c3ccc(O)cc3O)cs2)nc1`, the Potency was 10 µM (active).
As for `NS(=O)(=O)c1ccc2nc(NC(=O)COc3ccccc3)sc2c1`, the “activity, negative = inhibition” value is 3%.
As to `O=c1cc(CCl)nc2scc(-c3ccccc3)n12`, the Potency is 50.1 µM (active).
Consider `CCOC(=O)CSc1nnc(NC(=O)C2CC(=O)N(c3ccc(F)cc3)C2)s1` (configuration not stated), for which the Potency is 63.1 µM (active).
Regarding `COc1ccc(OC)c(-c2csc(NC(=O)COC(=O)C3CC3)n2)c1`, the “activity, negative = inhibition” value was -10.3%.
As to `CCCCNC(=O)c1cc(-c2ccc(Cl)c(Cl)c2)on1`, the “activity, negative = inhibition” value was 8.77%.
`COc1ccc(CNC(=O)CC2Oc3ccc(C)cc3NC2=O)cc1` (configuration not stated): the “activity, negative = inhibition” value is 7.92%.
For `Cc1ccc(C)c(OCCC(=O)Nc2cccc(S(=O)(=O)N3CCCC3)c2)c1`, the “activity, negative = inhibition” value was 6.86% [at 0.501 µM].
`COc1ccc(NC(=O)C(c2ccccc2)N2Cc3ccccc3C2=O)cc1` (configuration not stated): the “activity, negative = inhibition” value was -5.93%.
Consider `CCOC(=O)c1ccccc1NC(=O)c1nn(-c2ccc(OC)c(Cl)c2)c(=O)c2c1c1ccccc1n2C`, for which the “activity, negative = inhibition” value is -23.6%.
Still for that read-out and setting: the figure for `Cc1ccc(-c2nnc(Nc3cccc(Br)c3)c3ccccc23)cc1S(=O)(=O)NCC1CCCO1` (configuration not stated) is -31.8%.
